Source: PubChem BioAssay (National Center for Advancing Translational Sciences (NCATS))
Rows were chosen to be rich in hits. Some 4.6% of all compounds tested hit in one or more screens of this group.
D1 agonist: agonists of human D1 dopamine receptor. P21728. HEK293 T-REx D1 cells, calcium flux, agonist mode. activation, % at 2 µM. actives 1% (n = 360,000)
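Tetracycline-induced HEK293 TREx D1 cells, force-coupled to calcium signalling, were dye-loaded with a no-wash calcium kit. Compound was pin-added after a 10 s baseline. Fluorescence was read kinetically at 1 cycle/s for 180 s, with calcium rises flagged as agonism.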
TRHR PAM: allosteric enhancers of human TRH receptor; P34981; TRHR cells, fluo-8 calcium fluorescence, EC20 TRH enhancement; enhancement, % at 2 µM; actives 0.66% (n = 360,000); in the data active = enhancement above about 30%
Target sequence (P34981 whole entry, looked up): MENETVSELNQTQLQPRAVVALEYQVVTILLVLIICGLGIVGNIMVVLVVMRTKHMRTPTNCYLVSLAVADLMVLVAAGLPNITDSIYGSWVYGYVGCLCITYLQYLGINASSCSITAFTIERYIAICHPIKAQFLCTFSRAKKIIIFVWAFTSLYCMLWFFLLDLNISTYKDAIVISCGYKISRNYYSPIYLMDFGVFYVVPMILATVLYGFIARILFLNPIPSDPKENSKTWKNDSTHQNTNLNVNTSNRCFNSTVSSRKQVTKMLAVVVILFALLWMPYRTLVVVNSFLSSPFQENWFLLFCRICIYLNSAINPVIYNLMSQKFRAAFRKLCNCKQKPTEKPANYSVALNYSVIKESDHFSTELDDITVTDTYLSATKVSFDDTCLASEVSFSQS
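TRHR-expressing cells loaded with fluo-8 calcium dye were read kinetically (ex 480/em 530) during compound addition, then stimulated with an EC20 of TRH (10 nM final). Enhancement of the Gq-mediated intracellular calcium response was scored.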
TRHR agonist: activates the human TRH receptor; TRHR cells, calcium flux fluo-8, FDSS agonist mode; activation, % at 2 µM; actives 0.18% (n = 360,000); P34981
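TRHR-expressing cells loaded with fluo-8 calcium dye; 23 nL library compound pin-transferred, kinetic FDSS fluorescence (Ex 480/Em 530) recorded about 180 s for agonist-induced calcium release, before a 10 nM TRH EC20 addition for potentiator mode.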
D1 potentiator: human D1 dopamine receptor positive modulation. P21728. HEK293 TREx D1 cells, calcium flux, dopamine EC20 potentiation. potentiation, % at 10 µM. actives 0.036% (n = 360,000). AID 504651; in the data active = potentiation above about 30%
D1 antagonist: antagonists of human D1 dopamine receptor. P21728. HEK293 TREx D1 cells, calcium flux, dopamine EC80; hits give low values. activity change, negative = inhibition, % at 10 µM. actives 3.2% (n = 360,000); in the data active = activity change below about -30%
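Antagonism measured as reduced calcium response to an EC80 dopamine addition following 180 s compound pre-read; cells were inducible HEK293 Trex D1 plated overnight at 30 C, read kinetically at 1 cycle/sec.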
Numbers stand for hits; i = inactive; nt = no result given; ! = a repeat was not active. Cut-off read from the data, not from the text of the source, unless noted: active = activation above about 30%; inactive = the rest.

SMILES | D1 agonist | TRHR PAM | TRHR agonist | D1 potentiator | D1 antagonist
CC(C)(C)c1ccc(C(=O)Nc2cccc([N+](=O)[O-])c2)cc1 | i | i | i | i | i
Cc1ccccc1OCC(O)Cn1c(=N)n(CCN2CCOCC2)c2ccccc21 (stereo not drawn) | i | i | i | i | -34.7!
COC(=O)c1ccc(C(=O)OC)c(NC(=O)N2CC3CCCN3c3ccccc32)c1 (stereo not drawn) | i | i | i | i | i
C/C=C(\C)CN1CCc2cc(OC)c(OC)cc2C1 | i | 32 | i | i | i
COc1ccc2c(c1)c(=O)c(S(=O)(=O)c1ccc(F)cc1)cn2Cc1ccccc1Cl | i | i | i | i | i
Cc1ccc(-n2nnnc2-c2ccccc2)cc1 | i | i | i | i | i
CN1N=C(C(=O)Nc2ccc3c(c2)CCC3)CCC1=O | i | i | i | i | -32
Cc1ccc(NC(=O)c2oc3ccc(S(=O)(=O)N4CCCCC4)cc3c2C)cc1C | i | i | i | i | -31
Cc1cc2oc(C(=O)N(Cc3ccccc3)C3CCS(=O)(=O)C3)cc(=O)c2cc1C (stereo not drawn) | i | i | i | i | i
Cn1nnc2c(N3CCN(c4cccc(Cl)c4)CC3)ncnc21 | i | i | i | i | nt
O=[N+]([O-])c1ccc(N2CCN(CCOc3nonc3-c3ccccc3)CC2)c(Cl)c1 | i | i | i | i | i
CCCSC1=C(C#N)C(c2ccc(O)c(OC)c2)CC(=O)N1 (stereo not drawn) | i | i | i | nt | -53
CCOC(=O)C1CCCN(c2ncnc3c2cnn3-c2ccc(C)c(Cl)c2)C1 (stereo not drawn) | i | i | i | i | -34
C/C(=N\OC(=O)c1c(-c2ccccc2Cl)noc1C)c1nccs1 | i | i | i | i | i
CCc1ccccc1Oc1ccc(S(=O)(=O)N2CCN(C)CC2)cn1 | i | 40 | i | i | i
CCC1=C(c2ccc(C)cc2)S(=O)(=O)N=C1N1CCC(C(=O)NCCc2ccc(Cl)cc2)CC1 | i | i | i | i | i
COc1ccc(C(=O)c2cnc3cc4c(cc3c2C)OCO4)cc1 | i | i | i | i | -30
O=C(Cn1c(=O)n(Cc2ccc(Cl)cc2)c(=O)c2cccnc21)Nc1ccccc1C(F)(F)F | i | i | i | i | i
O=C(Nc1ccc2c(c1)N(C1CCCC1)C(=O)c1ccccc1S2)c1cccc(F)c1 | i | i | i | i | i
CCOC(=O)c1c(C)[nH]c(C(=O)OCC(=O)Nc2ccccc2)c1C | i | i | i | i | -73.0
Cc1cc(C(=O)NCc2ccccc2Cl)c2c(C)nn(-c3cccc(F)c3)c2n1 | i | i | i | i | i
CCOC(=O)N1CCN(CC(O)COc2ccc(-c3ccccc3)cc2)CC1 (stereo not drawn) | i | i | i | i | -31.4
CC(C)(C)c1ccc(-n2ncc3c2CCCC3NC(=O)CCN2CCCCC2=O)cc1 (stereo not drawn) | i | i | i | i | i
C/C(N)=C(/C#N)C(=O)CSc1nnnn1-c1ccc(C)cc1 | i | i | i | i | -43.6
CC[C@@H](C)CN1C(=O)N[C@@H](CCc2ccccc2)C(C(C)=O)=C1C | i | i | i | i | i
SMILES | D1 agonist | TRHR PAM | TRHR agonist | D1 potentiator | D1 antagonist
O=C(CNC(=O)C1CCCC1)OC(C(=O)Nc1cc(C(F)(F)F)ccc1Cl)c1ccccc1 (stereo not drawn) | i | i | i | i | i
CC1CC(C)(C)CC2(C1)NC(=O)N(CC(=O)Nc1cc([N+](=O)[O-])ccc1F)C2=O (stereo not drawn) | i | i | i | i | -33.1
CCOC(=O)c1c(NC(=O)c2noc3c2CC(C(C)(C)C)CC3)sc2c1CCCC2 (stereo not drawn) | i | i | i | i | i
CCCCOc1ccccc1C1CC(=O)Nc2ccc3ccccc3c21 (stereo not drawn) | i | i | i | i | i
O=C(/C=C/c1ccc2c(c1)OCO2)NCCSCc1c(Cl)cccc1Cl | 42.2 | i | i | i | -32.1
CN(C(=O)COC(=O)c1ccccc1OCc1ccc(F)cc1)C1CCS(=O)(=O)C1 (stereo not drawn) | i | i | i | i | -31
Cc1ccc(/C=N/NC(=O)c2nnn(-c3nonc3N)c2-c2ccc3c(c2)OCO3)s1 | 49 | i | i | 36 | i
COc1ccc(/C=C/C(=O)Nc2ccc(-c3nnc4n3CCCCC4)cc2)c(OC)c1 | i | 35 | i | i | i
